In the library only some 3.4% were active in any assay of this set; here they are far more common.
PKM2 act = qHTS Assay for Activators of Human Muscle isoform 2 Pyruvate Kinase; Potency, µM (titrated, usually from 57.5 µM), inactives show at the top dose activation, usual class: activators; purified PKM2, Kinase-Glo ATP luminescence, activation; response scale: 0% is enzyme alone, no compound; 0.34% of 260,000 active; Pyruvate kinase PKM (Homo sapiens), P14618; further: on the % scale 0 is the no-effect control and ±100 the full control effect; nearly all actives have a fitted effect of over 55% in size
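Purified hPK-M2 (>95%) run at intermediate activity with 0.1 mM ADP and 0.5 mM PEP in 50 mM imidazole pH 7.2, KCl, MgCl2; 1 h room temperature. ATP formed read by Kinase-Glo luminescence; normalized to uninhibited and no-enzyme controls.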
PLK1 PBD inh = qHTS for Inhibitors of PLK1-PDB (polo-like kinase 1 - polo-box domain): Primary Screen. Plk1 PBD binding of FITC phosphopeptide, fluorescence polarization. Potency, µM, inactives show max response, negative = inhibition, most hits filed as inhibitors. AID 720504, 2013. 2.8% of 360,000 active; further: series mostly up to about 57 µM; on the % scale 0 is the no-effect control and ±100 the full control effect; nearly all actives have a fitted effect of over 65% in size
GCN5L2 inh = qHTS Assay for Inhibitors of GCN5L2; AID 504327, 2011; Histone acetyltransferase KAT2A (Homo sapiens), Q92830; Potency, µM (top dose mostly 58.9 µM), for inactives: at the top dose activity change, negative = inhibition, actives largely listed as inhibitors; GCN5L2 HAT assay, ThioGlo1 CoA-SH fluorescence; 0.21% of 390,000 active; further: on the % scale 0 is the no-effect control and ±100 the full control effect
Target sequence (Q92830 whole entry, looked up): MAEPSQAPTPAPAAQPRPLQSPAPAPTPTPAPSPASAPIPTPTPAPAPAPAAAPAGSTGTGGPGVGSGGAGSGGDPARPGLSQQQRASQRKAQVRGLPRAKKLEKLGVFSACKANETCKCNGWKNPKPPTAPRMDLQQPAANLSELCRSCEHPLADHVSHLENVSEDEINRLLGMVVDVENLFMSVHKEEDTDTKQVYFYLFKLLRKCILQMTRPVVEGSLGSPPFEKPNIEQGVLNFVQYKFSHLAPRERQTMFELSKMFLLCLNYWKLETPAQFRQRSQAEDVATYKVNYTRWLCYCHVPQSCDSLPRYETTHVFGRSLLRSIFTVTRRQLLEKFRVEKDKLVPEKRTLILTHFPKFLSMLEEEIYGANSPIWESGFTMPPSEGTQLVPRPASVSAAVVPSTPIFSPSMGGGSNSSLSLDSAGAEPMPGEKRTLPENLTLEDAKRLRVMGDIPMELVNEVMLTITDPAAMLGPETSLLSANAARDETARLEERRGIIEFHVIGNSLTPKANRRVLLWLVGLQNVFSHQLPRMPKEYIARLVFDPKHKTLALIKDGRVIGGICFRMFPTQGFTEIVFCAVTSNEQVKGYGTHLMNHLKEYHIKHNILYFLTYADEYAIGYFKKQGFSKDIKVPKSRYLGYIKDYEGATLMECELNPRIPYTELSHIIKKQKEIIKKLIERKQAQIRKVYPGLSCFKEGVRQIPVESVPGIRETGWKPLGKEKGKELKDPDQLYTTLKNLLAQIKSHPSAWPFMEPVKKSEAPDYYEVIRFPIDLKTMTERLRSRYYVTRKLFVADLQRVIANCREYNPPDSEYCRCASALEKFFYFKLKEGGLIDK
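qHTS, 1536-well. 20nM enzyme, pH 7.5 HEPES/EDTA/Tween-20 buffer; 15 min compound preinc., RT. Start: 75uM H3(1-25), 70uM AcCoA, 50uM ThioGlo1. Read Ex340/Em540 at t=0 (autofluorescence flag) and t=20 min.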
VDR inhibitor = Inhibitors of the vitamin D receptor (VDR): qHTS; AID 504847, 2011; VDR-SRC2-3 peptide fluorescence polarization, 2 h; Vitamin D3 receptor (Homo sapiens), P11473; Potency, µM, inactives show max response, negative = inhibition, actives largely listed as inhibitors; 0.93% of 400,000 active; further: on the % scale 0 is the no-effect control and ±100 the full control effect
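The screen uses fluorescence polarization to detect compounds that interfere with recruitment of the SRC2-3 coactivator peptide to VDR; plates are read after 2 h at room temperature.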
Mito fusion yeast = qHTS Assay for Small Molecule Inhibitors of Mitochondrial Division or Activators of Mitochondrial Fusion | S. cerevisiae fusion-defective mutant growth rescue, CellTiterGlo 48 h | Potency, µM (highest dose often 46.1 µM), without a hit: top-dose growth rescue (activation), most hits filed as activators | 0.23% of 320,000 active; further: % of control where 0% means no effect; nearly all actives have a fitted effect of over 45% in size
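Read-out: ATP-based luminescence (CellTiterGlo, 10 min ambient) reporting growth of fusion-defective ts yeast after 48 hours at 37C on glycerol/ethanol YPEG medium in the presence of compound.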
GLS inh = qHTS for Inhibitors of Glutaminase (GLS). Potency, µM (doses to about 45.5 µM), without a hit: at the highest dose activity change, negative = inhibition, hits mostly inhibitors. Glutaminase kidney isoform, mitochondrial (Homo sapiens), O94925. 0.21% of 410,000 active. GLS enzymatic activity, qHTS titration; further: on the % scale 0 is the no-effect control and ±100 the full control effect
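Human kidney-isoform GLS in 45 mM KH2PO4 pH 8.2, 0.02% Tween-20, with compound, started with 1mM L-Glutamine (added stock). Glutamate oxidase/HRP/Amplex red coupled fluorescence read at start and after 30 min at RT.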
Active calls of the source: *; u = inconclusive; x = no result given; [ ] = dose if it differs, or a comment. The call rests on the fitted dose curve; in most records, active means well fitted curve in the direction sought with a large enough effect; inconclusive means small, poorly fitted or top-dose-only effect, or another doubt; inactive means no such curve, though single readings can be large; an effect the other way counts as inactive or inconclusive. Potency means the concentration at half of the fitted maximal effect.

SMILES	PKM2 act	PLK1 PBD inh	GCN5L2 inh	VDR inhibitor	Mito fusion yeast	GLS inh
CCOc1ccc(-n2c(N)c(C(=O)N3CCN(C)CC3)sc2=S)cc1	-5%	-8%	-1%	-3%	-1%	16%
CC(=O)OCC1=C(C(=O)OC(C)(C)C)N2C(=O)[C@@H](NC(=O)Cc3ccccc3)[C@H]2SC1	x	17µM*	x	u	x	-4%
CCSc1nnc(NC(=O)CSc2sc3c(O)cc(=O)[nH]c3c2C#N)s1	0%	12µM*	u	16%	4%	20%
CCc1ccc(OCCn2c(CCNC(=O)C3CCCCC3)nc3ccccc32)cc1	x	x	x	-18%	x	x
O=C(CN1C(=O)CCc2cc(S(=O)(=O)N3CCOCC3)ccc21)NCc1ccc(F)cc1	x	x	19%	1%	x	8%
Cc1cc(NS(=O)(=O)c2ccc(NC(=O)CSc3nc4sc(C(=O)O)c(C)c4c(=O)[nH]3)cc2)no1	-22%	27µM*	-2%	-27%	-4%	-1%
Cc1ccc(N2CCN(S(=O)(=O)c3ccc4c(c3)oc(=O)n4C)CC2C)cc1 (stereo unspecified)	x	-1%	0%	6%	0%	2%
COCCNC(=S)NNc1ccc(Cl)c(C(=O)O)c1	-8%	27µM*	0%	-15%	2%	-4%
COc1ccc(OC)c(CCNC(=O)c2ccc3c(=O)[nH]c4c(C(=O)NC(C)C)sc(=S)n4c3c2)c1	x	u	-26%	-24%	11%	u
CC#CCN1c2ccccc2[C@]23C[C@@H](C(=O)OC)N(S(=O)(=O)c4ccc(OC)cc4)C2=NC(C(=O)OC)=C(C(=O)OC)[C@H]13	-4%[11.5 µM]	x	x	x	x	x
CC(C)c1c(C(=O)N/N=C/c2ccc(OCc3ccc(F)cc3)cc2)nnn1-c1nonc1N	-14%[0.46 µM]	21µM*	-6%	-6%	0%	0%
COc1ccc(/C=C2\CCC(C3CCCC3)C2=O)cc1 (stereo unspecified)	x	-2%	0%	-11%	1%	9%
Cc1cccc(N2CCN(c3ncnc4onc(C)c34)CC2C)c1 (stereo unspecified)	x	x	-9%	11%	x	20%
CCCc1ccc(S(=O)(=O)Nc2ccc(C)c(NS(C)(=O)=O)c2)cc1	4%	-3%	-4%	25%	5.6µM*	-8%
COc1c(-c2ccc(O)c(O)c2)oc2cc(O)cc(O)c2c1=O	-2%	-7%	-14%	-7%	0.63µM*	u
Fc1ccc2cc(-c3ccccc3F)ncc2c1	x	-8%	-1%	-7%	x	5%
COc1cccc(C(=O)COC(=O)C(C)N2C(=O)c3ccccc3C2=O)c1 (stereo unspecified)	-1%	-3%	-2%	3%	0%	1%
CCS(=O)(=O)N1CCC(C(=O)Oc2ccc(Cl)cc2)CC1	-2%	27µM*	-1%	-12%	-1%	-3%
CNc1c2cccc(C)c2nc2c(C(=O)NCCN(C)C)cccc12	x	17µM*	x	32%	x	-1%
NC(=O)c1c(NC(=O)C2COc3ccccc3O2)sc2c1CCN(Cc1ccccc1)C2 (stereo unspecified)	-1%	31%	-7%	3%	-2%	-7%
Cc1csc(N2C(=O)C3C4CCC(O4)C3C2=O)n1 (stereo unspecified)	x	-5%	x	-10%	x	2%
CCCC(=O)Nc1sc(C)c(C)c1C#N	-5%	21µM*	4%	2%	-2%	-1%
CCC(=O)Nc1ccc(SC#N)cc1C	6%	13µM*	-2%	-35%	-28%	-14%
CCOC(=O)Cc1csc(NC(=O)Cn2cnc3c2c(=O)n(C)c(=O)n3C)n1	4%	12µM*	u	u	2%	-5%
CN(CC1(C)CCCO1)S(=O)(=O)c1ccc(Cl)c(S(N)(=O)=O)c1 (stereo unspecified)	x	x	x	x	x	-2%
SMILES	PKM2 act	PLK1 PBD inh	GCN5L2 inh	VDR inhibitor	Mito fusion yeast	GLS inh
Cc1nn(CCCC(=O)Nc2sc3c(c2C#N)CCC3)c(C)c1[N+](=O)[O-]	-1%	30µM*	-9%	u	2%	-8%
Cc1ccc(/C=C/C(=O)c2ccc([N+](=O)[O-])o2)cc1	x	-28%	-9%	5.6µM*	-37%	10%
S=c1[nH]cnc2scc(-c3ccc(Cl)cc3)c12	1%	8.4µM*	u	u	22%	u
O=C(c1cccc(S(=O)(=O)Nc2ccc(F)cc2)c1)N1CCCC1	x	-5%	1%	-13%	-3%	2%
COc1c(Cl)cc(-c2noc(C)c2C(=O)NCc2ccc3c(c2)OCO3)cc1Cl	-2%	-7%	-2%	-16%	3%	-2%
COc1ccc(-n2c(SCC(=O)NCC3CCCO3)nc3c(c2=O)SC(C)C3)cc1 (stereo unspecified)	-7%	-5%	0%	7%	-1%	7%
c1ccc2c(N3CCOCC3)nc(-c3ccoc3)nc2c1	x	x	-13%	u	x	x
O=C(CC1C(=O)NCCN1CC1CCCCC1)NCc1ccc(F)cc1F (stereo unspecified)	-6%	-13%	0%	-16%	-1%	-5%
COc1ccc(S(=O)(=O)NCc2ccc(C(=O)NCCCN3CC(C)CC(C)C3)cc2)cc1 (stereo unspecified)	x	27µM*	3%	-12%	2%	-5%
Cc1c(C(=O)N(Cc2ccccc2)C(C)C)oc2ccc(S(=O)(=O)N3CCOCC3)cc12	x	30µM*	-6%	-12%	u	11%
O=C1c2ccccc2C(=O)N1CCSc1ccccc1	-10%	27µM*	-10%	-2%	4%	-6%
CN(C)CCCN1c2ccccc2C(C)(C)c2ccccc21	x	x	-11%	4%	x	57%
NC(=S)C1COc2ccccc2O1 (stereo unspecified)	0%	u	-3%	4%	-4%	-14%
CN(C)c1ccc(C(=S)NC2CCCCC2)cc1	-7%	13µM*	-9%	u	0%	3%
O=C(NCCc1nc2ccccc2n1CCCOc1ccccc1)C1CCCCC1	x	x	x	-10%	x	x
O=C1C(c2ccc(F)cc2)N(CCc2ccccc2)C(=O)CN1C1CCCCC1 (stereo unspecified)	x	x	-10%	17%	x	0%
COc1ccc(C2/C=C\CN(C(=O)c3ccc(C)cc3)C(C)C(=O)N2Cc2ccc(F)cc2)cc1 (stereo unspecified)	x	x	x	-3%	x	x
COc1ccc(N/C(C)=C/C(=O)c2ccccc2)cc1	12%	-11%	-7%	-7%	0%	-6%
CCN(CC)S(=O)(=O)c1ccc2oc(C(=O)O)c(C)c2c1	1%	-6%	-3%	5%	-2%	20%
CCOC(=O)C1=C(COC(=O)/C=C/c2ccc(OC)cc2OC)NC(=O)NC1C (stereo unspecified)	x	-1%	-15%	1%	15%	1%
CCOC(=O)C(C)Sc1nc(=O)n2ccccc2n1 (stereo unspecified)	-1%	24µM*	0%	-13%	10%	0%
Cc1ccc(NC(=O)C2CC(=O)Nc3ncnn32)cc1Cl (stereo unspecified)	-3%	27µM*	-2%	-17%	1%	-10%

Screening data as filed in PubChem BioAssay.
